# A selection: hits, their analogues and other compounds. The true share with any hit is near 2.3%.
# Pol iota inh = blocks human DNA polymerase iota activity; Q9UNA4; Pol iota fluorescent replication assay, 10 min; Potency, µM (highest dose often 115 µM), for the others: at the highest dose activity, negative = inhibition, actives largely listed as inhibitors; 1% of 390,000 active; AID 588590
#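 Fluorescent replication assay read twice, at 0 min and 10 min after adding 50 nM (final) substrate. Enzyme (10 nM) and compounds were first incubated 15 min at room temperature; enzyme-free buffer wells were negative controls.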
# POLK inh = DNA polymerase kappa (human) inhibition; Q9UBT6; purified Pol kappa, fluorescent DNA synthesis assay, 10 min; Potency, µM (top dose mostly 107 µM), for inactives: at the highest dose activity, negative = inhibition, actives largely listed as inhibitors; 0.53% of 400,000 active; AID 588579; further: on the % scale 0 is the no-effect control and ±100 the full control effect
#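 Inhibition of 10 nM Pol kappa is measured by a fluorescent read-out at 0 and 10 min following addition of 50 nM substrate (final), with a 15-min room-temperature compound preincubation.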
# Pol eta inh = inhibitors of human DNA polymerase eta; Q9Y253; recombinant Pol eta, fluorescent DNA replication assay; Potency, µM (top dose mostly 114 µM), for inactives: at the highest dose activity change, negative = inhibition, actives largely listed as inhibitors; 1.2% of 390,000 active; AID 588591; further: on the % scale 0 is the no-effect control and ±100 the full control effect
# Target sequence (Q9Y253 whole entry, looked up): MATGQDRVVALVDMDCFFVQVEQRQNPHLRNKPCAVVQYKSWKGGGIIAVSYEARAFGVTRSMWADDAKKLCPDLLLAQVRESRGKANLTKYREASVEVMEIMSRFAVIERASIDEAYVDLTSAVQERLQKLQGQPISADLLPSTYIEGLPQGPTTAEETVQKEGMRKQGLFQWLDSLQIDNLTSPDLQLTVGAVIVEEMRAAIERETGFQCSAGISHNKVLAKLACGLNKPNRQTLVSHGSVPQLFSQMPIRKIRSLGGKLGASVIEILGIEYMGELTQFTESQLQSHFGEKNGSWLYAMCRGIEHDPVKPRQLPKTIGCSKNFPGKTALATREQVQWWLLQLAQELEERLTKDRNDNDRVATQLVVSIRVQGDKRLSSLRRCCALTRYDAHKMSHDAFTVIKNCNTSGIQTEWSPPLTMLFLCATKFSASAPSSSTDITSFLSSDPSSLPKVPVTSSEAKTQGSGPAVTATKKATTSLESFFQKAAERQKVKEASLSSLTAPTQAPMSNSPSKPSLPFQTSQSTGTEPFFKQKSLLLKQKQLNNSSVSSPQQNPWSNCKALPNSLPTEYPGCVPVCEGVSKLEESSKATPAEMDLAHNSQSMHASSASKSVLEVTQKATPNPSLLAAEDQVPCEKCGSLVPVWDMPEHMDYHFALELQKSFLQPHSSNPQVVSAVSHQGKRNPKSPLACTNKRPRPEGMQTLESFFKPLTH
#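 Fluorescent replication assay: 50 nM final substrate added after a 15 min room-temperature compound preincubation with 10 nM enzyme. Signal taken at 0 min and again at 10 min.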
# Pol beta inh = inhibitors of human DNA polymerase beta. Potency, µM (top dose mostly 114 µM), for inactives: at the highest dose activity change, negative = inhibition, actives largely listed as inhibitors. AID 485314. P06746. 1.3% of 340,000 active. Pol beta primer extension/strand displacement, fluorescence kinetic; further: on the % scale 0 is the no-effect control and ±100 the full control effect
#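 Reaction started by 50 nM substrate onto compound-treated Pol beta (10 nM, 15 min preincubation, room temperature); plates read at 0 min and 10 min. Normalized concentration-effect data fitted by four-parameter Hill equation.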
# WRN helicase inh = blocks human WRN helicase; AID 651768; Potency, µM (doses to about 114 µM), for inactives: at the highest dose activity change, negative = inhibition, most hits filed as inhibitors; WRN helicase unwinding, fluorescent forked duplex, kinetic; Q14191; 0.46% of 360,000 active; further: on the % scale 0 is the no-effect control and ±100 the full control effect; nearly all actives have a fitted effect of over 55% in size
#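 Enzyme (20 nM final) and test compound sit together 15 min at room temperature before substrate addition. Substrate is a single-forked duplex oligonucleotide (100 nM) labelled with fluorophore and quencher, with 2 mM ATP; helicase unwinding raises red fluorescence, read kinetically.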
# An asterisk follows results filed as active; ? = inconclusive; . = no result shown; [ ] = dose if it differs, or a comment. The call rests on the fitted dose curve; in most records, active means well fitted curve in the direction sought with a large enough effect; inconclusive means small, poorly fitted or top-dose-only effect, or another doubt; inactive means no such curve, though single readings can be large; an effect the other way counts as inactive or inconclusive. Potency means the concentration at half of the fitted maximal effect.
SMILES,Pol iota inh,POLK inh,Pol eta inh,Pol beta inh,WRN helicase inh
CCOC(=O)C(C)N1C(=O)S/C(=C/c2cc(C)n(-c3ccccn3)c2C)C1=O (stereo unspecified),-5%,89µM*,-19%,-3%,-7%[57.1 µM]
Cc1ccc(S(=O)(=O)N(CC(O)Cn2c3ccccc3c3ccccc32)c2cccc(C(=O)N(C)C)c2)cc1 (stereo unspecified),89µM*,79µM*,-13%,-16%,.
O=C(CSc1ccccc1)NCc1ccc2c(c1)CCN2C(=O)c1ccc(Cl)cc1,-27%,-14%[60.1 µM],-17%,-2%,.
N#Cc1ccc(NCCNCC(=O)N2N=CCC2C#N)nc1 (stereo unspecified),.,2%[60.1 µM],.,.,.
O=C(Nc1ccc(Cl)cn1)c1cnn2c1NC(=C1CC1)C=C2C(F)F,36%,6%,.,.,.
O=C(OC1CCCCC1)c1ccc2c(c1)C1C=CCC1C(C(=O)O)N2 (stereo unspecified),.,.,.,2.2µM*,.
CCOc1ccc2oc(C(=O)Nc3nccs3)c(C)c2c1,20%,-2%,22µM*,.,-5%[11.6 µM]
COc1cc(/C=C2/SC(=O)NC2=O)ccc1OC(=O)c1ccco1,3%,-1%,-8%,12%,?
COc1cccc(C(=O)Nc2cccc(-c3cn4c(C)csc4n3)c2)c1OC,1%,-3%[60.1 µM],-9%,-19%,.
COc1cc2nc(N3CCCN(C)CC3)nc(OC3CCN(C)CC3)c2cc1OC,-11%,-11%,.,.,.
COc1ccc2c(C)nc(N/C(N)=N/S(=O)(=O)c3ccc(C)cc3)nc2c1,89µM*,-11%,-4%,0%,-2%
CN(C)c1ccc(/C=C/c2ccnc3ccccc23)cc1Br,30%,-5%,.,.,.
CCCCN(C(=O)c1cc(Cl)nc2ccccc12)c1c(N)n(CCC)c(=O)[nH]c1=O,.,.,-3%,.,-5%
O=[N+]([O-])c1c(Nc2ccccc2O)ccc2nonc12,-21%,-1%,-9%,2%,-9%
Cc1ccc(C)c2c(C)ccnc12,57%,-9%,.,.,.
COc1cc(-c2cnc3c(NC=O)cc(-c4ccc(N5CCN(C)CC5)cc4)cn23)cc(OC)c1OC,.,.,.,.,50µM*
CC(=O)c1c(C(C)=O)c(C)n(-c2ccc(C(=O)O)cc2)c1C,6%,1%,0%,10%,-3%
O=C(O)c1ccc2c(=O)n3c(nc2c1)/C(=C/c1ccc(C(F)(F)F)cc1)CC3,79µM*,4%,?,5%,-9%
COc1ccccc1N(C(C)=O)C1=C(Cl)C(=O)c2ccccc2C1=O,.,.,50µM*,.,-7%[11.6 µM]
C=CCn1c(SCC(=O)N2CCOCC2)nc2scc(-c3ccco3)c2c1=O,16µM*,?,32µM*,28µM*,56µM*
Cc1onc(-c2ccccc2Cl)c1C(=O)NCCn1c(C)cc2ccccc21,?,-13%,?,?,79µM*
O=C1C(O)=C(O)C(=O)c2ccccc21,7.9µM*,-14%,32µM*,.,5%
Cc1c(C(=O)N(Cc2ccco2)Cc2cccs2)oc2ccccc12,40µM*,?,?,.,-33%
O=S(=O)(NCCNCC=Cc1ccc(Br)cc1)c1cccc2cnccc12,2%,2%,.,.,.
CCNc1ccc(Br)cc(C(=O)/C=C/c2ccc3c(c2)OCO3)c1=O,4µM*,?,11µM*,20µM*,?
SMILES,Pol iota inh,POLK inh,Pol eta inh,Pol beta inh,WRN helicase inh
O=c1oc2ccccc2c2c1C1O[C@](c3ccsc3)(Cc3c1ccc1ccccc31)O2,.,.,.,13µM*,.
Cc1onc(-c2ccccc2Cl)c1C(=O)NCC(=O)O,5%,-14%,2%,41%,-7%
Cc1ccc(S(=O)(=O)/N=C(\N)Nc2nc(C)c3ccccc3n2)cc1,-8%,-4%,?,-11%,-11%
CCN1CC2=C(OC(N)=C(C#N)C2c2cccs2)/C(=C\c2cccs2)C1 (stereo unspecified),40µM*,-24%,-27%,7%,-10%[11.6 µM]
Cc1c(Br)cnc2ccccc12,6%,-13%,.,.,.
Cc1cccc(N/N=C/c2ccc(O)c(O)c2O)c1,?,?,?,10µM*,-9%[11.6 µM]
CCOc1cc(/C=C2\C(=N)N3N=C(CC)SC3=NC2=O)ccc1OCCOc1ccc(NC(C)=O)cc1,29%,-9%[60.1 µM],-17%,50µM*,-2%
O=C(CN1C(=O)C(=O)N(Cc2ccco2)C1=O)NC1CCCCC1,?,?,32µM*,-15%,-8%[11.6 µM]
CCOc1ccccc1N1CC(C(=O)N(CC)C2CCS(=O)(=O)C2)CC1=O (stereo unspecified),?,-20%,50µM*,.,-1%[11.6 µM]
CCN(c1cccc(C)c1)S(=O)(=O)c1nnc(NC(=O)c2cccs2)s1,13%,1%,-25%,0%,.
O=C(COC(=O)CC1CCCC1)Nc1cc2c(cc1Cl)C(=O)c1ccccc1C2=O,-15%,-21%,?,40µM*,-19%
COc1ccccc1CN(C)CC(=O)c1c(C)[nH]c2ccccc12,47%,7%,.,.,.
CCOC(=O)c1ccc2c(c1)sc1nc(-c3ccc(OCC)cc3)cn12,1%,3%,-10%,24%,.
CCCn1c(SCC(=O)N2c3ccccc3Sc3ccccc32)nc2c1c(=O)n(C)c(=O)n2C,89µM*,-9%,-2%,-6%,0%
CCOc1cc(CNc2ccc(N3CCCCC3)cc2)cc(Br)c1OCC(=O)NC(C)(C)C,10%,-13%,-18%,1%,0%
COc1cc(O)c2c(=O)c(O)c(-c3ccc(O)c(O)c3)oc2c1,.,0.95µM*,.,.,.
COc1ccc(C(=O)Nc2cccc(S(C)(=O)=O)c2)cc1OC,92%,4%,-21%,3%,-10%[57.1 µM]
O=C(NN1C(=O)/C(=C/c2ccc(O)cc2)SC1=S)c1ccccc1O,?,-26%,79µM*,-20%,-14%[11.6 µM]
Cc1sc2nc(CSC(C)C(=O)Nc3cc(S(C)(=O)=O)ccc3Cl)[nH]c(=O)c2c1C (stereo unspecified),?,?,32µM*,.,-13%[11.6 µM]
CCC1=NN2C(=N)/C(=C\c3ccc(OCCOc4ccc(NC(C)=O)cc4)cc3)C(=O)N=C2S1,-4%,0%,?,-16%,-7%
Nc1cc([N+](=O)[O-])cc(N)c1N,46%,-25%,.,.,.
O=C(CCCCC(=O)NCc1cccs1)NCc1cccs1,18%,0%,-1%,-15%,1%
COc1cc2c(cc1OC)C1O[C@](CCCCN3C(=O)c4ccccc4C3=O)(C2)Oc2c1c(=O)oc1ccc(F)cc21,.,.,.,3.5µM*,.
Cc1ccc(NC(=O)Cn2c(CCC(=O)O)ccc2-c2cccs2)cc1,-24%,4%,79µM*,?,-19%[57.1 µM]

# High-throughput results: PubChem, National Center for Advancing Translational Sciences (NCATS)
